# Laboratory results: the supplement of paper PMC8728848
# Many of the other results were omitted from the sample, so the strongest signals are more common in it than they were.
# B1: PX15618B-bfa-464-25-464 (Bacteroides fragilis) (protein)
# chain: DQEPPLYVNENDIFTSPTRIEATLNGLYAAIKNTGTKSLMGGKSYLVFDNRGDDVINISNNLVTLFNTYNMNVGITDAENADTWTYAYLAINKVNTFLQSLEGAREVAGENYDRYVQEAKFVRALAYYYLNNLYPTPYSVNPDAKSVPLRLTAEAGTENNNMPRSTVKQIYEHILSDLENISALDTEVNTYTGVTHATQAAANMLKMRVYMAMNEWDKAITAGELVTGYSLPEDVTLIYKAPYFSQESIFSLPMADTNIPNTQQSLAEYYYDGKIMLIDTKSGIMSKPDYSLATDKRIIAFKGEKDLLMKFTDAKTKLQWVPIFRYAETLLDLAECYANKAGGEATAKSLLKQVRGRSVDAATDPLNIDNLSGDALKEAIYNEKRLEFIGEGIRGIDIMRRGEHFIKVGENETINVGPSDEKYTWPIPQVELLLNKDINK
# Experiments:
# Assay in all cases: glycan array binding signal (z-score within array); higher = stronger binding
# Details in all cases: glycan notation: IUPAC condensed, linker removed
# Fuc(a1-2)Gal(b1-3)GalNAc = target: Fuc(a1-2)Gal(b1-3)GalNAc
# In short: (§1)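 From the Consortium for Functional Glycomics database, 3228 arrays were curated, keeping only those whose protein sequence was available. Binding is given as a within-array Z-score averaged across arrays sharing a protein sequence and across linkers. Negative Z-scores can be read as non-binding.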
# [1] = target: Fuc(a1-2)Gal(b1-3)GlcNAc(b1-3)[Fuc(a1-2)Gal(b1-3)GlcNAc(b1-6)]GalNAc
# In short: as §1
# [2] = target: Fuc(a1-2)Gal(b1-3)[Fuc(a1-4)]GlcNAc(b1-3)[Fuc(a1-3)[Gal(b1-4)]GlcNAc(b1-6)]Gal(b1-4)Glc
# In short: as §1
# [3] = target: Fuc(a1-2)Gal(b1-4)GlcNAc(b1-2)Man(a1-3)[Fuc(a1-2)Gal(b1-4)GlcNAc(b1-2)Man(a1-6)]Man(b1-4)GlcNAc(b1-4)GlcNAc
# In short: as §1
# [4] = target: Fuc(a1-2)Gal(b1-4)GlcNAc(b1-3)Gal(b1-4)GlcNAc(b1-3)Gal(b1-4)GlcNAc
# In short: as §1
# [5] = target: Fuc(a1-2)Gal(b1-4)[Fuc(a1-3)]GlcNAc(b1-2)[Fuc(a1-2)Gal(b1-4)[Fuc(a1-3)]GlcNAc(b1-4)]Man(a1-3)[Fuc(a1-2)Gal(b1-4)[Fuc(a1-3)]GlcNAc(b1-2)Man(a1-6)]Man(b1-4)GlcNAc(b1-4)GlcNAc
# In short: as §1
# [6] = target: Fuc(a1-2)[Gal(a1-3)]Gal(b1-4)GlcNAc(b1-2)Man(a1-3)[Fuc(a1-2)[Gal(a1-3)]Gal(b1-4)GlcNAc(b1-2)Man(a1-6)]Man(b1-4)GlcNAc(b1-4)GlcNAc
# In short: as §1
# [7] = target: Fuc(a1-2)[Gal(a1-3)]Gal(b1-4)GlcNAc(b1-2)Man(a1-3)[Fuc(a1-2)[Gal(a1-3)]Gal(b1-4)GlcNAc(b1-2)Man(a1-6)]Man(b1-4)GlcNAc(b1-4)[Fuc(a1-6)]GlcNAc
# In short: as §1
# [8] = target: Fuc(a1-2)[GalNAc(a1-3)]Gal(b1-3)GlcNAc
# In short: as §1
# [9] = target: Fuc(a1-2)[GalNAc(a1-3)]Gal(b1-3)GlcNAc(b1-2)Man(a1-3)[Fuc(a1-2)[GalNAc(a1-3)]Gal(b1-3)GlcNAc(b1-2)Man(a1-6)]Man(b1-4)GlcNAc(b1-4)GlcNAc
# In short: as §1
# [10] = target: Fuc(a1-2)[GalNAc(a1-3)]Gal(b1-3)GlcNAc(b1-2)Man(a1-3)[Fuc(a1-2)[GalNAc(a1-3)]Gal(b1-3)GlcNAc(b1-2)Man(a1-6)]Man(b1-4)GlcNAc(b1-4)[Fuc(a1-6)]GlcNAc
# In short: as §1
# [11] = target: Fuc(a1-2)[GalNAc(a1-3)]Gal(b1-4)[Fuc(a1-3)]GlcNAc(b1-3)GalNAc
# In short: as §1
# [12] = target: Fuc(a1-3)[GalNAc(b1-4)]GlcNAc
# In short: as §1
# Gal(a1-3)Gal = target: Gal(a1-3)Gal
# In short: as §1
# Gal(a1-4)Gal(b1-4)Glc = target: Gal(a1-4)Gal(b1-4)Glc
# In short: as §1
# [13] = target: Gal(a1-4)Gal(b1-4)GlcNAc(b1-2)Man(a1-3)[Gal(a1-4)Gal(b1-4)GlcNAc(b1-2)Man(a1-6)]Man(b1-4)GlcNAc(b1-4)GlcNAc
# In short: as §1
# Gal(b1-3)Gal = target: Gal(b1-3)Gal
# In short: as §1
# Gal(b1-3)GlcNAc = target: Gal(b1-3)GlcNAc
# In short: as §1
# [14] = target: Gal(b1-3)GlcNAc(b1-3)Gal(b1-4)GlcNAc(b1-2)Man(a1-3)[Gal(b1-3)GlcNAc(b1-3)Gal(b1-4)GlcNAc(b1-2)Man(a1-6)]Man(b1-4)GlcNAc(b1-4)GlcNAc
# In short: as §1
# [15] = target: Gal(b1-3)[Fuc(a1-4)]GlcNAc(b1-2)Man(a1-3)[Gal(b1-3)[Fuc(a1-4)]GlcNAc(b1-2)Man(a1-6)]Man(b1-4)GlcNAc(b1-4)[Fuc(a1-6)]GlcNAc
# In short: as §1
# [16] = target: Gal(b1-3)[Neu5Ac(b2-6)]GalNAc
# In short: as §1
# [17] = target: Gal(b1-4)GlcNAc(b1-2)Man(a1-6)[Man(a1-3)]Man(b1-4)GlcNAc(b1-4)GlcNAc
# In short: as §1
# [18] = target: Gal(b1-4)GlcNAc(b1-2)[Gal(b1-4)GlcNAc(b1-4)]Man(a1-3)[Gal(b1-4)GlcNAc(b1-2)Man(a1-6)]Man(b1-4)GlcNAc(b1-4)GlcNAc
# In short: as §1
# [19] = target: Gal(b1-4)GlcNAc(b1-2)[Gal(b1-4)GlcNAc(b1-6)]Man(a1-6)[Gal(b1-4)GlcNAc(b1-2)Man(a1-3)]Man(b1-4)GlcNAc(b1-4)GlcNAc
# In short: as §1
# [20] = target: Gal(b1-4)GlcNAc(b1-3)Gal(b1-3)GalNAc
# In short: as §1
# [21] = target: Gal(b1-4)GlcNAc(b1-3)Gal(b1-4)GlcNAc(b1-3)Gal(b1-4)GlcNAc(b1-3)Gal(b1-4)GlcNAc(b1-3)Gal(b1-4)GlcNAc(b1-2)[Gal(b1-4)GlcNAc(b1-3)Gal(b1-4)GlcNAc(b1-3)Gal(b1-4)GlcNAc(b1-3)Gal(b1-4)GlcNAc(b1-3)Gal(b1-4)GlcNAc(b1-6)]Man(a1-6)[Gal(b1-4)GlcNAc(b1-3)Gal(b1-4)GlcNAc(b1-3)Gal(b1-4)GlcNAc(b1-3)Gal(b1-4)GlcNAc(b1-3)Gal(b1-4)GlcNAc(b1-2)Man(a1-3)]Man(b1-4)GlcNAc(b1-4)[Fuc(a1-6)]GlcNAc
# In short: as §1
# [22] = target: Gal(b1-4)GlcNAc(b1-6)Gal(b1-4)GlcNAc
# In short: as §1
# Gal(b1-4)GlcNAc6P = target: Gal(b1-4)GlcNAc6P
# In short: as §1
# Gal3S(b1-4)GlcNAc = target: Gal3S(b1-4)GlcNAc
# In short: as §1
# Gal4S6S(b1-4)GlcNAc = target: Gal4S6S(b1-4)GlcNAc
# In short: as §1
# GalNAc(a1-3)GalNAc = target: GalNAc(a1-3)GalNAc
# In short: as §1
# [23] = target: GalNAc(a1-3)GalNAc(b1-3)Gal(a1-4)Gal(b1-4)GlcNAc
# In short: as §1
# Glc(b1-4)Glc = target: Glc(b1-4)Glc
# In short: as §1
# [24] = target: GlcNAc(a1-4)Gal(b1-4)GlcNAc
# In short: as §1
# [25] = target: GlcNAc(a1-4)Gal(b1-4)GlcNAc(b1-3)Gal(b1-4)GlcNAc
# In short: as §1
# [26] = target: GlcNAc(b1-2)[GlcNAc(b1-4)]Man(a1-3)[GlcNAc(b1-4)][GlcNAc(b1-2)[GlcNAc(b1-6)]Man(a1-6)]Man(b1-4)GlcNAc(b1-4)[Fuc(a1-6)]GlcNAc
# In short: as §1
# [27] = target: GlcNAc(b1-2)[GlcNAc(b1-6)]Man(a1-6)[GlcNAc(b1-2)Man(a1-3)]Man(b1-4)GlcNAc(b1-4)[Fuc(a1-6)]GlcNAc
# In short: as §1
# [28] = target: GlcNAc(b1-4)Gal(b1-4)GlcNAc
# In short: as §1
# [29] = target: GlcNAc(b1-6)Gal(b1-4)GlcNAc
# In short: as §1
# Man(a1-6)Man = target: Man(a1-6)Man
# In short: as §1
# [30] = target: Neu5Ac(a2-3)Gal(b1-3)GlcNAc(b1-2)Man(a1-3)[GlcNAc(b1-4)][Neu5Ac(a2-3)Gal(b1-3)GlcNAc(b1-2)Man(a1-6)]Man(b1-4)GlcNAc(b1-4)GlcNAc
# In short: as §1
# [31] = target: Neu5Ac(a2-3)Gal(b1-3)GlcNAc6S
# In short: as §1
# [32] = target: Neu5Ac(a2-3)Gal(b1-4)GlcNAc(b1-3)Gal(b1-4)GlcNAc(b1-3)Gal(b1-4)GlcNAc(b1-2)Man(a1-3)[Neu5Ac(a2-3)Gal(b1-4)GlcNAc(b1-3)Gal(b1-4)GlcNAc(b1-3)Gal(b1-4)GlcNAc(b1-2)Man(a1-6)]GalNAc
# In short: as §1
# [33] = target: Neu5Ac(a2-3)Gal(b1-4)GlcNAc(b1-3)Gal(b1-4)GlcNAc(b1-3)[Neu5Ac(a2-3)Gal(b1-4)GlcNAc(b1-3)Gal(b1-4)GlcNAc(b1-6)]GalNAc
# In short: as §1
# [34] = target: Neu5Ac(a2-3)Gal6S(b1-4)GlcNAc
# In short: as §1
# [35] = target: Neu5Ac(a2-3)[GalNAc(b1-4)]Gal(b1-4)GlcNAc(b1-3)GalNAc
# In short: as §1
# [36] = target: Neu5Ac(a2-6)Gal(b1-4)GlcNAc(b1-6)[Gal(b1-3)]GalNAc
# In short: as §1
# [37] = target: Neu5Ac(a2-8)Neu5Ac(a2-3)Gal(b1-4)GlcNAc
# In short: as §1
# [38] = target: Neu5Ac9Ac(a2-3)Gal(b1-4)GlcNAc
# In short: as §1
binder,measurement,setting,value
B1,glycan array binding signal (z-score),Fuc(a1-2)Gal(b1-3)GalNAc,-0.355
same,glycan array binding signal (z-score),[1],1.41
same,glycan array binding signal (z-score),[2],-0.516
same,glycan array binding signal (z-score),[3],8.2
same,glycan array binding signal (z-score),[4],0.251
same,glycan array binding signal (z-score),[5],4.25
same,glycan array binding signal (z-score),[6],1.41
same,glycan array binding signal (z-score),[7],-0.101
same,glycan array binding signal (z-score),[8],-0.308
same,glycan array binding signal (z-score),[9],0.241
same,glycan array binding signal (z-score),[10],0.028
same,glycan array binding signal (z-score),[11],0.311
same,glycan array binding signal (z-score),[12],1.31
same,glycan array binding signal (z-score),Gal(a1-3)Gal,0.348
same,glycan array binding signal (z-score),Gal(a1-4)Gal(b1-4)Glc,0.822
same,glycan array binding signal (z-score),[13],-0.514
same,glycan array binding signal (z-score),Gal(b1-3)Gal,0.33
same,glycan array binding signal (z-score),Gal(b1-3)GlcNAc,1.37
same,glycan array binding signal (z-score),[14],-0.678
same,glycan array binding signal (z-score),[15],0.153
same,glycan array binding signal (z-score),[16],-0.017
same,glycan array binding signal (z-score),[17],0.248
same,glycan array binding signal (z-score),[18],0.511
same,glycan array binding signal (z-score),[19],2.66
same,glycan array binding signal (z-score),[20],-0.13
same,glycan array binding signal (z-score),[21],19.3
same,glycan array binding signal (z-score),[22],0.086
same,glycan array binding signal (z-score),Gal(b1-4)GlcNAc6P,-0.626
same,glycan array binding signal (z-score),Gal3S(b1-4)GlcNAc,-0.305
same,glycan array binding signal (z-score),Gal4S6S(b1-4)GlcNAc,-0.852
same,glycan array binding signal (z-score),GalNAc(a1-3)GalNAc,-0.504
same,glycan array binding signal (z-score),[23],-0.273
same,glycan array binding signal (z-score),Glc(b1-4)Glc,-0.138
same,glycan array binding signal (z-score),[24],-0.125
same,glycan array binding signal (z-score),[25],-0.455
same,glycan array binding signal (z-score),[26],0.399
same,glycan array binding signal (z-score),[27],0.701
same,glycan array binding signal (z-score),[28],1.25
same,glycan array binding signal (z-score),[29],-0.393
same,glycan array binding signal (z-score),Man(a1-6)Man,0.302
same,glycan array binding signal (z-score),[30],0.609
same,glycan array binding signal (z-score),[31],-0.374
same,glycan array binding signal (z-score),[32],3.29
same,glycan array binding signal (z-score),[33],0.164
same,glycan array binding signal (z-score),[34],-0.187
same,glycan array binding signal (z-score),[35],0.625
same,glycan array binding signal (z-score),[36],1.16
same,glycan array binding signal (z-score),[37],-0.48
same,glycan array binding signal (z-score),[38],0.409
